In the library only some 0.46% were active in any assay of this set; here they are far more common.
Integrin act MD = activates integrin-mediated alleviation for muscular dystrophy. alpha7betagal myoblasts, beta-gal FDG fluorescence, 48 h. Potency, µM (series often up to 38.3 µM), actives largely listed as activators. 350,000 compounds, 0.064% hits. AID 624291; note: nearly all actives have a fitted effect of over 60% in size
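Alpha7betagal+/- myoblasts (passage 13) were plated 16-24 hr, then exposed to compounds (1:260 dilution of DMSO stock) for 48 hours at 37C. After MPER lysis, β-galactosidase reporter activity was read as FDG fluorescence (ex 480/em 540) after 30 minutes.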
GALK inh = inhibitors of human galactokinase. Purified GALK, Kinase-Glo residual ATP luminescence. 270,000 compounds, 0.007% hits. Potency, µM (titrated, usually from 57.5 µM), usual class: inhibitors. AID 1868. P51570
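Quantitative HTS: GALK 5 nM, ATP 35 uM, galactose 100 uM, 1 h room temperature, then luciferase-based ATP detection.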
Mito fusion act = inhibitors of mitochondrial division or activators of mitochondrial fusion; AID 485298; 320,000 compounds, 0.23% hits; S. cerevisiae fusion-defective mutant growth rescue, CellTiterGlo 48 h; Potency, µM (doses to about 46.1 µM), most hits filed as activators; note: nearly all actives have a fitted effect of over 45% in size
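Growth-rescue viability read-out: after 48 h at the non-permissive 37C in glycerol/ethanol YPEG, yeast mitochondrial fusion mutants are measured by CellTiterGlo luminescence; compounds (23 nl pinned per well) restoring growth score as division inhibitors or fusion activators.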
TSG101-PTAP inh = blocks PTAP/TSG101 interaction to inhibit HIV-1 budding | Potency, µM (series often up to 115 µM), hits mostly inhibitors | 340,000 tested, under 10 active | Fluorescence polarization, FITC-PTAP peptide / Tsg101 binding; active = well fitted inhibition curve with a large enough effect in the main read-out, with a control signal flat, not every such curve was filed as active; inconclusive = small, poorly fitted or top-dose-only effect, or effect the other way, or a change in a side signal; inactive = no such curve, though single readings can be large or run the other way
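Tsg101 binding domain (10 uM final) was mixed with compound and a FITC-labeled PTAP peptide (50 nM final) in HEPES pH 7.5 buffer with NaCl, Tween 20, EDTA and TCEP; fluorescence polarization was read after 20 min at r.t.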
S-ASM inh = blocks human secretory acid sphingomyelinase; 340,000 compounds, 0.006% hits; Potency, µM (top dose mostly 57.5 µM), actives largely listed as inhibitors; P17405; AID 504937; placental ASM, HMU-PC fluorogenic substrate, 60 min
Target sequence (P17405 47-631 limits assumed): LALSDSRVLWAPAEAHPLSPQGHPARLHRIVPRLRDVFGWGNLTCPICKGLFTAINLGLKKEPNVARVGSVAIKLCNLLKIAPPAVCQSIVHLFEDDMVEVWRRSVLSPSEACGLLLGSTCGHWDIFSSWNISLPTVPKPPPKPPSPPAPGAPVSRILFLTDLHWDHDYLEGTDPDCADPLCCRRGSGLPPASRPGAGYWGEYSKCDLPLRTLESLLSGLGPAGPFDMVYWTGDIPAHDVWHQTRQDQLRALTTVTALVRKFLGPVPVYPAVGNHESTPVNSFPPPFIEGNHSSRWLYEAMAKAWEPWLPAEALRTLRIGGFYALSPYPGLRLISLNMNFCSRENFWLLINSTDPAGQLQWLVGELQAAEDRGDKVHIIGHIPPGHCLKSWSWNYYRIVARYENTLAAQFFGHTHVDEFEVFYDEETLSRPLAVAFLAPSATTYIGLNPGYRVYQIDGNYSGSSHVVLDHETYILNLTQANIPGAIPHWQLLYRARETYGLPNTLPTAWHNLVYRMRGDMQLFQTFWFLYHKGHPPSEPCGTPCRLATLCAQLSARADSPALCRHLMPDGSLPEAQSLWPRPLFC
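Fluorogenic HMU-PC substrate (9 uM final) is turned over by placental ASM in 60 min at 37 C after a 10 min compound preincubation. Reaction ended by alkaline stop (pH 10), with fluorescence read at 386/447 nm.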
AT treatment = potential ataxia-telangiectasia treatments restoring KAP-1 phosphorylation; F2112 A-T fibroblasts, KAP-1 phosphorylation AlphaLISA; neocarzinostatin DNA damage 30 min before lysis; Potency, µM (titrated, usually from 57.5 µM), hits mostly activators; 320,000 compounds, 0.19% hits; note: nearly all actives have a fitted effect of over 45% in size
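ATM-like activity read as KAP-1 phosphorylation via AlphaLISA donor/acceptor antibody pairs after lysis and 6 hr at 25C. Cells were ATM-null patient fibroblasts (F2112, hTERT), dosed 60 min, then exposed to the DSB inducer NCS for 30 min.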
Of the large screens only hits and unclear results are named; the others gave an inactive call; ! = not confirmed by another sample. Unless noted, calls come from the whole dose curve; as a rule, active = well fitted curve in the direction sought with a large enough effect; inconclusive = small, poorly fitted or top-dose-only effect, or another doubt; inactive = no such curve, though single readings can be large; an effect the other way counts as inactive or inconclusive.

C=CCn1c(SCC(=O)N2CCc3ccccc3C2)nc2sc(CC)cc2c1=O	Mito fusion act inconclusive
CC(=O)c1ccc(N(C(=O)CNC(=O)c2ccco2)C(C(=O)NC2CCCC2)c2ccc(C)o2)cc1 (stereo not drawn)	Integrin act MD 10µM
CC1(C)O[C@@H]2C[C@H]3[C@@H]4CCC5=CC(=O)C=C[C@]5(C)[C@@]4(F)[C@@H](O)C[C@]3(C)[C@]2(C(=O)CO)O1	Mito fusion act 13µM (no result: Integrin act MD)
CCCNc1c(NS(=O)(=O)c2ccc(Br)cc2)c(=O)oc2ccccc12	Mito fusion act 8.9µM
CC(=O)Oc1ccc(C(=O)Nc2ccc(S(=O)(=O)N3CCOCC3)cc2)cc1	none
O=C(CN1C(=O)c2cccc([N+](=O)[O-])c2C1=O)NCc1ccccc1	AT treatment 3.2µM
COCCN(Cc1cn(C)nc1-c1ccccc1F)C(C)C	Mito fusion act 5.6µM
COc1ccc(-c2cc(C(=O)Nc3ccc(C)c(C)c3)no2)cc1	AT treatment 13µM (no result: GALK inh)
CCCCc1cc(=O)oc2c(CN3CCCC3)c(O)c(Cl)cc12	AT treatment 22µM
COc1ccc(C2CC(c3ccc(Br)cc3)=NN2C(=O)c2cccnc2)cc1 (stereo not drawn)	Mito fusion act 18µM
O=c1c2ccccc2sc2nc(C3CCCCC3)n(Cc3ccco3)c(=O)c12	Mito fusion act 3.5µM
COc1ccc(CNC(=O)c2ccc3c(c2)NC(=O)C(C)S3)cc1 (stereo not drawn)	none (no result: GALK inh)
CC1(NC(=O)Cc2ccc(S(=O)(=O)N3CCOCC3)s2)CCS(=O)(=O)C1 (stereo not drawn)	none (no result: GALK inh)
CN(CC(=O)Nc1cccc(F)c1)CC(=O)Nc1ccccc1Oc1ccccc1	none
O=[N+]([O-])c1cc(S(=O)(=O)Nc2ccccc2)ccc1N1CCN(c2ccccc2)CC1	Mito fusion act 20µM (no result: S-ASM inh)
CCNc1c(NS(=O)(=O)c2ccc(OC)cc2)c(=O)oc2ccccc12	none
Cn1ncc(Oc2ccc([N+](=O)[O-])cc2)c(Cl)c1=O	AT treatment 40µM
COc1ccc(C2c3ccc(O)cc3Oc3ncn(CCCO)c(=N)c32)cc1 (stereo not drawn)	AT treatment 25µM
NC(=O)Cn1cc(/C=N/NC(=O)c2ccc(Cn3cc(Cl)cn3)o2)c(-c2ccccc2)n1	none
O=[N+]([O-])c1cccc(S(=O)(=O)N2CCN(S(=O)(=O)N3CCOCC3)CC2)c1	Integrin act MD 10µM
CC(N)(Cc1ccc(O)c(O)c1)C(=O)O (stereo not drawn)	none (no result: Integrin act MD, GALK inh, TSG101-PTAP inh, S-ASM inh, AT treatment)
CCCC(O)(c1ccc(CC)cc1)C(CN1CCOCC1)c1ccccc1 (stereo not drawn)	AT treatment 32µM
Cc1noc(C)c1-c1ccc2ncnc(NCc3cccc(-c4ccccc4)c3)c2c1	none (no result: Integrin act MD, GALK inh, TSG101-PTAP inh, S-ASM inh)
COC(=O)C(C)Sc1nc2c(cnn2-c2ccc(Cl)cc2)c(=O)[nH]1 (stereo not drawn)	none (no result: GALK inh)
CCCc1cc(=O)oc2c(CN3CCN(C)CC3)c(O)c(Cl)cc12	none
O=C(Nc1c(C(=O)O)oc2ccccc12)c1ccc(C(F)(F)F)cc1	none (no result: Integrin act MD, GALK inh, TSG101-PTAP inh, S-ASM inh, AT treatment)
CN(C)S(=O)(=O)c1ccc(Cl)c(C(=O)NC2=NCCS2)c1	none (no result: GALK inh)
CCCC[C@]12Cc3cc(OC)c(OC)cc3C(O1)c1c(cc(-c3ccccc3)oc1=O)O2	none (no result: Integrin act MD, GALK inh, TSG101-PTAP inh, S-ASM inh)
O=[N+]([O-])c1cc(S(=O)(=O)C(F)(F)F)ccc1N1CCN(c2ccccc2)CC1	Mito fusion act inconclusive
COc1ccc(N(C(=O)CNC(=O)c2ccco2)C(C(=O)NC2CCCC2)c2ccc(C)o2)cc1 (stereo not drawn)	none
O=[N+]([O-])c1ccc2oc(C(O)c3cccc(Cl)c3)cc2c1 (stereo not drawn)	Mito fusion act 25µM
CN(C)c1nc2c(Br)c(Br)c(Br)c(Br)c2[nH]1	Mito fusion act 4.1µM (no result: Integrin act MD, GALK inh, TSG101-PTAP inh, S-ASM inh, AT treatment)
Cc1cccc(C)c1NC(=O)COC(=O)c1cc(=O)c2ccccc2o1	AT treatment 3.5µM
Cc1ccc(NC(=O)c2cc(-c3ccc(F)cc3)on2)cc1C	none
Cc1oc2c(c(C)cc3oc(=O)c(CC(=O)NCCC(=O)O)c(C)c32)c1C	none
CC1(C)[C@@H](O)CC[C@]2(C)C3C(O)C=C4[C@H]5C[C@@](C)(CO)CC[C@]5(C)CC[C@]4(C)[C@]3(C)CC[C@@H]12 (stereo partly drawn)	Mito fusion act 11µM
CCOC(=O)C1CCN(S(=O)(=O)c2ccc3c(c2)N(C(C)=O)CC(C)S3)CC1 (stereo not drawn)	none
Cc1ccc(O)c(C(=O)/C=C/c2ccc3c(c2)OCCCO3)c1	AT treatment 16µM
Cn1cc(Br)c(C(=O)N/N=C/c2cccc(OC3CSC3)c2)n1	Mito fusion act inconclusive (no result: GALK inh)
COc1ccccc1C(=O)NCCC(=O)NCc1ccncc1	none (no result: GALK inh)
CCN(C(=O)CCN1C(=O)S/C(=C\c2ccccc2)C1=O)C1CCS(=O)(=O)C1 (stereo not drawn)	none
Cc1c(CCC(=O)NCCCCCC(=O)O)c(=O)oc2cc3occ(-c4ccccc4)c3cc12	AT treatment 8.9µM
Cn1ncc(Cl)c(Oc2ccc(Cl)cc2)c1=O	none (no result: GALK inh)
Cc1cccc(NC(=S)NNC(=O)COc2ccc(Cl)cc2Cl)c1	Mito fusion act 22µM
CCOC(=O)c1ccc(N2C(=O)c3n[nH]c(-c4ccco4)c3C2c2cccc([N+](=O)[O-])c2)cc1 (stereo not drawn)	Mito fusion act inconclusive, S-ASM inh 28µM
CC(=O)c1ccc(N2CCN(C(=O)CCC(=O)Nc3ccc4nc(N5CCN(C)CC5)cc(C)c4c3)CC2)cc1	none
COC(=O)c1ccccc1NC(=O)c1cc[n+]([O-])cc1	Integrin act MD 4µM
Cc1ccnc(NC(=O)c2ccc(Cl)cc2Cl)n1	none (no result: Integrin act MD, TSG101-PTAP inh, S-ASM inh)
COc1ccc(N2CCN(C(=O)CSc3nnc4n3C(C)(C)Cc3ccccc3-4)CC2)cc1	none (no result: AT treatment)
COc1cc(C=C(c2nc3ccccc3s2)c2nc3ccccc3s2)cc(OC)c1O	Mito fusion act 18µM
O=Cc1cnc(N2CCCCC2)s1	Integrin act MD 11µM
CC1(C)O[C@@H]2C[C@H]3[C@@H]4C[C@H](F)C5=CC(=O)C=C[C@]5(C)[C@@]4(F)[C@@H](O)C[C@]3(C)[C@]2(C(=O)CO)O1	none (no result: Integrin act MD)
Cc1ccccc1N1C(=O)c2ccccc2C1O (stereo not drawn)	AT treatment 40µM
COc1ccc(N(C(=O)Cn2nnc(-c3ccc(F)cc3)n2)C(C)C(=O)NC2CCCC2)cc1 (stereo not drawn)	none
O=C(NCCc1ccc(F)cc1)N[C@@H](Cc1ccccc1)C(=O)O	Integrin act MD 11µM
CCCCCC(O)(c1ccccc1)C(CN1CCOCC1)c1ccccc1 (stereo not drawn)	AT treatment 32µM (no result: GALK inh)
O=C(C1CCCN(Cc2ccccc2F)C1)N1CCc2ccccc2C1 (stereo not drawn)	AT treatment 40µM

From PubChem
